# Sampled rows, rich in hits. Any-hit rate of the full collection: about 6%.
# D3 antag = D3 dopamine receptor (human) antagonism; D3R cells, DiscoveRx beta-arrestin luminescence, antagonist mode; hits give low values; max response, negative = inhibition, %; actives 2.5% (n = 360,000); AID 652054; in the data active = max response below about -50%; inconclusive = no clear call, values can overlap the other calls; also: % is scaled to controls: 0 for no effect and ±100 for the full control effect
# Target sequence (P35462 whole entry, looked up): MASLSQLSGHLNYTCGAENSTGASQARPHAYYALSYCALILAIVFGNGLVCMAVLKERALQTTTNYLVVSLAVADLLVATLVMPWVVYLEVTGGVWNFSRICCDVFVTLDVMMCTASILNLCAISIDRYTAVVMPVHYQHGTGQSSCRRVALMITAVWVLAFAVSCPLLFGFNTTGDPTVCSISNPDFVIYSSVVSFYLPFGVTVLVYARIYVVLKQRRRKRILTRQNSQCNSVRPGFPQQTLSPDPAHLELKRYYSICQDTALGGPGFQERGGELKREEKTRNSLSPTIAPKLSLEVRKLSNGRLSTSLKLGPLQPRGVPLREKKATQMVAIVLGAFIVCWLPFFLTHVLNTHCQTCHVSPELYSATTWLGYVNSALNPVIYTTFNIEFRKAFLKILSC
#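 Cells expressing the human receptor were seeded at 1500 cells/well, incubated overnight at 37 degrees C in 5% CO2, then exposed to library compounds with dopamine controls for 90 minutes at 37 degrees C before luminescent detection.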
# D1 potentiator = potentiators of human D1 dopamine receptor | actives 0.036% (n = 360,000) | HEK293 TREx D1 cells, calcium flux, dopamine EC20 potentiation | potentiation, % at 10 µM; in the data active = potentiation above about 30%; also: 0% is about no effect
# D1 agonist = agonists of human D1 dopamine receptor; HEK293 T-REx D1 cells, calcium flux, agonist mode; activation, % at 2 µM; actives 1% (n = 360,000); in the data active = activation above about 30%; also: 0% is about no effect
#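 Tetracycline-induced HEK293 TREx D1 cells, force-coupled to calcium signalling, were dye-loaded with a no-wash calcium kit. Compound was pin-added after a 10 s baseline. Fluorescence was read kinetically at 1 cycle/s for 180 s, with calcium rises flagged as agonism.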
# DRD3 agonist = agonists of human D3 dopamine receptor | actives 0.58% (n = 410,000) | max activation, % | D3R DiscoveRx beta-arrestin cells, luminescence, 90 min | P35462; in the data active = max activation above about 30%; also: 0% is about no effect
#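 Agonist-mode cell screen: cells plated at 1500/well and incubated overnight at 37 °C, then exposed to library compounds for 90 min at 37 °C. Detection reagent was added for 30–60 min at room temperature, and luminescence was read.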
# D1 antag = human D1 dopamine receptor antagonism | P21728 | AID 504652 | activity change, negative = inhibition, % at 10 µM | HEK293 TREx D1 cells, calcium flux, dopamine EC80; hits give low values | actives 3.2% (n = 360,000); in the data active = activity change below about -30%; also: % is scaled to controls: 0 for no effect and ±100 for the full control effect
#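 Kinetic fluorescence of a calcium dye serves as the read-out. D1-expressing Hek293 Trex cells, induced overnight at 30 C, are exposed to compound for 180 s before an EC80 dopamine addition, then read 180 s further.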
# * = called active by the depositor; ? = inconclusive; . = not tested or not shown; ! = repeats disagree.
SMILES,D3 antag,D1 potentiator,D1 agonist,DRD3 agonist,D1 antag
CSc1nnc2[nH]c(=O)cc(C)n12,.,0.1,1.6,-5.2,.
Cc1cc2c(cc1S(=O)(=O)N(C)CC(=O)Nc1ccc(C#N)cc1)OCC(=O)N2,.,-4.8,2.2,9.4,-54.9*
CC(C)c1ccc(NC(=O)CCCN2C(=O)NC(C)(C)C2=O)cc1,3.4,-3.7,-0.1,4.5,-52.9*
Cc1cc2nc3c(=O)n(C)c(=O)n(C)c3nc2cc1N=CN(C)C,.,-0.1,46.3*,3.0,-12.2
CCc1ccc(NC(=O)CSc2ccc(-c3sc(-c4ccccc4)nc3C)nn2)cc1,.,0.9,0.9,8.5,8.7
Cc1ccc(S(=O)(=O)N2CCc3cc(C(=O)N(C)Cc4ccccc4)ccc32)cc1,.,-3.4,2.0,3.0,1.5
C=CCN1CCCC1CNC(=O)c1cc2[nH]nnc2cc1OC (configuration not stated),-80.8*,-6.4,-0.9,-85.6,-12.8
COc1ccc2c3n(nc2c1)CCN=C3c1cc(Cl)c(N)c(Cl)c1,64.9,-8.0,1.8,18.2,-35.5*
Cc1ccc(C(=O)NNC(=S)NC(=O)c2ccco2)cc1,2.0,-7.8,59.1*,13.2,-10.8
O=C(CN1C(=O)NC(Cc2c[nH]c3ccccc23)C1=O)Nc1cccc(S(=O)(=O)N2CCCCCC2)c1 (configuration not stated),12.8,0.4,2.6,0.5,-19.0
CCCOc1ccc(C(=O)N2CCCC2C(=O)O)cc1 (configuration not stated),-60.9*,0.3,1.4,1.1,-3.8
Cc1cc(C(=O)N/N=C/c2cc(Cl)cc([N+](=O)[O-])c2O)c2ccccc2n1,-66.0*,-4.1,3.1,-5.7,-10.9
CN1CCN(c2ccc(NC(=O)c3ccc4ccccc4c3)cc2)CC1,?,-16.4,10.1,-19.4,-71.2*
COc1ccc(F)cc1S(=O)(=O)N1CCCC(C)C1 (configuration not stated),-5.7,-4.7,0.2,6.1,4.6
COc1ccc(OC)c(Nc2c3c(nc4ccccc24)CCC3)c1,-11.5,-4.8,1.9,-11.3,-19.7
CC(=O)N1CCOc2cc(S(=O)(=O)NC(C)c3ccccc3)c(Cl)cc21 (configuration not stated),-61.1*,-9.2,6.6,-14.9,-0.3
Clc1c(CSc2nc3ccccc3o2)nc2ccccn12,0.0,-8.2,1.3,3.4,-39.3*
CCCC(CCC)C(=O)NC1CC(=O)N(c2ccc3c(c2)OCCO3)C1 (configuration not stated),.,-3.4,2.1,-7.0,.
COc1cc(NC(=O)C2CCCN(S(=O)(=O)c3ccc4c(c3)oc(=O)n4C)C2)c(C(=O)O)cc1OC (configuration not stated),.,0.3,0.8,4.3,-2.6
O=[N+]([O-])c1cccnc1S(=O)(=O)c1ccccc1,-73.6*,-12.2,2.6,-8.6,-16.9
Cc1nc2nc(NC(=O)c3ccc(C(C)(C)C)cc3)[nH]n2c(=O)c1C,.,-0.8,4.0,-11.0,-7.8
O=C(Nc1ccc(N2CCN(C(=O)c3ccccc3)CC2)c(Cl)c1)c1ccco1,18.2,-5.3,3.9,4.8,-33.4*
CCc1ccc(NC(=O)CC2C(=O)N(c3cccc(OC)c3)C(=O)N2Cc2ccco2)cc1 (configuration not stated),.,-1.1,-1.2,5.0,-5.6
NNC(=O)c1ccc(COc2ccc([N+](=O)[O-])cc2)o1,7.1,-4.5,2.7,3.0,-14.3
COc1ccc(N(CC(=O)NCc2ccc(C)cc2)S(=O)(=O)c2c(C)[nH]c(=O)[nH]c2=O)cc1,7.7,-7.1,-0.6,4.2,-34.6*!
SMILES,D3 antag,D1 potentiator,D1 agonist,DRD3 agonist,D1 antag
CCOC(=O)C1(Cc2ccccc2)CCN(Cc2csc(C(C)=O)c2)CC1,-28.1,-8.7,0.1,-12.4,-34.2*
CCOC(=O)/C(C#N)=C1/SC(CC)C(=O)N1c1ccc(C)cc1 (configuration not stated),-57.2*,-4.3,1.9,11.2,-5.0
O=C(c1ccc2c(c1)OCO2)N(c1ccccc1)C1C=CS(=O)(=O)C1 (configuration not stated),0.0,1.5,2.7,-1.5,-39.6*
O=C(N/N=C/c1ccc(OCc2ccccc2)cc1)c1cc[n+](Cc2ccccc2)cc1,-59.3*,0.2,0.4,-3.1,4.8
CN(C)C(=O)c1ccc2c(c1[N+](=O)[O-])C(=O)c1ccccc1C2=O,?,11.3,3.1,-9.4,11.7
O=C(CSc1nc2[nH]ncc2c(=O)[nH]1)NCc1ccc(F)cc1,-50.1*,0.4,-1.4,0.0,9.4
Clc1ccc(-c2nc3nc4ccccc4nc3n2Cc2ccco2)cc1,5.9,-10.4,1.9,2.1,-41.0*
COc1cc(OC)c(CN2CCC(Cc3ccccc3)CC2)cc1Br,?,-8.7,8.5,-10.5,-42.8*
COc1ccccc1N(CC(=O)N1CCC(C)CC1)S(=O)(=O)c1ccc(C)cc1,.,-1.6,5.9,-3.4,6.5
CCOc1ccc(OCC)c(NS(=O)(=O)c2ccc(-c3coc(C)n3)cc2)c1,.,-2.6,5.3,5.6,-7.1
COc1nc(Cl)cn(-c2ccc(C)cc2)c1=O,7.8,-2.2,3.1,2.8,2.0
CCn1nc(C)cc1-c1nnc(SCC(=O)Nc2ccccc2)n1CCCOC,4.3,0.0,0.7,0.5,-0.5
C=CCN1C(=O)C(CC(C)C)NC1=S (configuration not stated),.,.,.,-7.6,.
Cc1cccc(N(C(=O)c2nsc(Cl)c2Cl)C(C(=O)NC2CCCC2)c2ccc(O)cc2)c1C (configuration not stated),-20.8,-7.7,6.3,-11.9,-39.7*
CCC(=O)N1c2ccccc2CC1C(=O)NCCc1ccccc1Cl (configuration not stated),.,-0.2,-2.1,-26.4,14.0
Cc1ccc(CCNc2nc3c(S(=O)(=O)c4ccc(C)cc4)nnn3c3ccsc23)cc1,.,-6.2,0.3,-25.6,-3.6
CCOc1ccccc1NC(=O)Cn1c(=O)n(-c2ccc(C)cc2)c(=O)c2c1cnn2C,.,2.8,0.2,-2.0,-1.9
Cc1ccc(NCc2nnc(SCCN3CCCCC3)n2CC2CCCO2)cc1Cl (configuration not stated),-51.3*,-3.0,3.0,-7.9,6.5
COc1cccc(/C=C2\SC(=S)N(CCC(=O)N3CCCCC3CCO)C2=O)c1 (configuration not stated),-13.8,-1.0,4.6,0.6,-31.5*
FC(F)(F)c1cnc(Sc2nnc(-c3cccs3)n2CC2CCCO2)c(Cl)c1 (configuration not stated),-4.3,-6.2,-2.9,30.8*,-1.2
COc1ccc(N(CC(=O)N2CCN(Cc3ccccc3)CC2)S(C)(=O)=O)c(OC)c1,-1.9,-6.8,2.2,-7.4,-2.8
Cc1ccc(S(=O)(=O)N/N=C/c2c(F)cccc2Cl)cc1,-87.3*,-0.9,2.7,-6.8,-25.1
O=C(OCc1nc2ccccc2[n+]([O-])c1C(=O)c1ccccc1)c1cccnc1,-54.7*,6.7,1.2,2.0,6.5
C#CC(C)(CC)NC(=O)c1cnn2c(C(F)F)cc(-c3ccccc3OC)nc12 (configuration not stated),.,0.1,6.3,63.7*,7.7
CC1=C(C(=O)N(C)C)CC(CC(=O)NCCCCc2ccccc2)C(=O)N1CCCN1CCCC1=O (configuration not stated),30.2,.,.,1.4,.
O=C(O)c1cc(O)c2c(c1)[C@@H]([C@H]1c3cc(C(=O)O)cc(O)c3C(=O)c3c(O[C@@H]4O[C@H](CO)[C@@H](O)[C@H](O)[C@H]4O)cccc31)c1cccc(OC3O[C@H](CO)[C@@H](O)[C@H](O)[C@H]3O)c1C2=O (some centres not stated),-56.2*,-2.1,-2.1,0.0,-16.9
CCc1ccc2oc(C(=O)NCCc3ccc(OC)c(OC)c3)cc(=O)c2c1,.,-1.4,9.6,26.2,-12.6
